Common to all, as to settings: concentration: 10 µM; 24 h
The test system of test [1] is HCC1569. As to the kind of experiment: cell number relative to DMSO (% of DMSO); higher = more cells (less growth inhibition / toxicity). In short, it runs like this:
(§1)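 H1.0 nuclear intensity or cell number is stated as percent of the plate control, based on the median of replicates, and HCC1569 values were smoothed for positional effects. These came from HCC1569 and TDF cells treated with compounds at 10 µM for 24 h at 37 °C in triplicate, then fixed in 3.7% formaldehyde and stained with a rabbit anti-H1.0 antibody, an AlexaFluor 647 secondary and DAPI.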

The subject of test [2] is TDF. Described as above. In short, it runs like this:
as §1

Test [3] concerns TDF. As to the kind of experiment: H1.0 immunofluorescence intensity relative to DMSO (% of DMSO); higher = stronger H1.0 induction, active = 120 or more. In short, it runs like this: as §1
The test system of test [4] is HCC1569. As to the kind of experiment: H1.0 immunofluorescence intensity relative to DMSO (% of DMSO); higher = stronger H1.0 induction, active = 140 or more. In short, it runs like this:
as §1

SMILES strings stand for the structures. Values joined by “and” are separate entries in the source; they are usually repeats but may differ in a detail not shown here. Identical values can stand only once. ± gives the standard deviation of the averaged measurements.
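Throughout, for H1.0 immunofluorescence intensity relative to DMSO: TDF is a line of transformed human dermal fibroblasts of mesenchymal origin.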
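Throughout, for cell number relative to DMSO: TDF denotes transformed human dermal fibroblasts of mesenchymal origin.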

`C=C(C)C1CC=C(C(=O)O)CC1` (configuration not stated) [Perillic acid]: the figures for the cell number in the test with HCC1569 [1] and in the test on TDF [2] were 102 and 98.7, respectively. In addition, the H1.0 immunofluorescence intensity in the test with TDF [3] was 96.4 (inactive); with HCC1569 [4], 92.9 (inactive).
For `CCC(Sc1nnc2c(n1)[nH]c1ccccc12)C(=O)N1c2ccccc2Sc2ccccc21` (configuration not stated) the same measures were 96.4, 96.3, 103 (inactive) and 700 (active).
For `Cc1[nH]c(=O)c(C#N)cc1-c1ccncc1` [Milrinone] the same measures were 103 ± 3.6, 108 ± 13, 92.3 (inactive) and 103 (inactive).
The like results for `CCCCCCCCC=CCCCCCCCCOCC(COP(=O)([O-])OCC[N+](C)(C)C)OC(C)=O` (configuration not stated) were, in that order, 101, 114, 94 (inactive) and 98.3 (inactive).
As for `N#CC(=C(N)Sc1ccccc1N)C(C#N)=C(N)Sc1ccccc1N`, the cell number with HCC1569 [1] was 102 and 101; in the test with TDF [2], 95.9 and 96.9. Moreover, the H1.0 immunofluorescence intensity was 94 (inactive) and 88.9 (inactive) with TDF [3]; 108 (inactive) and 98.1 (inactive) in the test with HCC1569 [4].
On to `CC(NCCc1ccc(O)cc1)C(O)c1ccc(O)cc1.Cl` (configuration not stated) [Ritodrine hydrochloride], for which the cell number with HCC1569 [1] amounted to 107; with TDF [2], 113. Also, the H1.0 immunofluorescence intensity with TDF [3] was 101 (inactive); in the test with HCC1569 [4] it was 91.5 (inactive).
The like results for `O=C1c2ccccc2-n2c1nc1ccccc1c2=O` [Tryptanthrin] were, in that order, 96.9, 53.6, 101 (inactive) and 93.6 (inactive).
For `CCn1ccnc1CC1COc2ccccc2O1.Cl` (configuration not stated) [Imiloxan hydrochloride], the cell number stood at 103 in the test with HCC1569 [1] and 105 in the test on TDF [2]. Moreover, the H1.0 immunofluorescence intensity with TDF [3] is 88 (inactive); in the test on HCC1569 [4], 100 (inactive).
For `CC1OC(OCC2OC(Oc3cc(O)c4c(c3)OC(c3ccc(O)cc3)CC4=O)C(O)C(O)C2O)C(O)C(O)C1O` (configuration not stated) [Narirutin] the same measures were 101, 103, 94.7 (inactive) and 80.9 (inactive).
For `CC(C)(C#N)c1ccc(N2C(=O)OCc3cnc4ccc(-c5cnc6ccccc6c5)cc4c32)cc1` the same measures were 59.8, 44.1, 101 (inactive) and 206 (active).
As to `COc1c(O)cc2oc(-c3ccc(O)cc3)cc(=O)c2c1O` [5,7-dihydroxy-2-(4-hydroxyphenyl)-6-methoxy-4H-chromen-4-one], the cell number in the test on HCC1569 [1] is 92.6; in the test on TDF [2] it was 102. Further, the H1.0 immunofluorescence intensity is 88 (inactive) with TDF [3] and 106 (inactive) in the test on HCC1569 [4].
The like results for `NNC(=O)c1ccncc1` [Isoniazid] were, in that order, 105, 104, 89.6 (inactive) and 110 (inactive).
As to `CCc1nn(CCCN2CCN(c3cccc(Cl)c3)CC2)c(=O)n1CCOc1ccccc1` [Nefazodone], the cell number with HCC1569 [1] was 98.9; in the test on TDF [2], 100. Also, the H1.0 immunofluorescence intensity with TDF [3] was 95.5 (inactive); in the test with HCC1569 [4] it was 110 (inactive).
With `CCCCCC=CCC=CCCCCCCCCCCCC(=O)O` [13(Z),16(Z)-Docosadienoic acid], the cell number was 100 in the test with HCC1569 [1] and 109 in the test with TDF [2]. In addition, the H1.0 immunofluorescence intensity was 104 (inactive) in the test on TDF [3] and 89.9 (inactive) in the test on HCC1569 [4].
For `COc1cc(OC)cc(C(CNc2ncnc3c2ncn3C2OC(CO)C(O)C2O)c2ccccc2C)c1` (configuration not stated) the same measures were 101, 103, 94.5 (inactive) and 100 (inactive).
For the compound `CC(C)C(N)C(=O)OCCOCn1cnc2c(=O)nc(N)[nH]c21` (configuration not stated) [Valaciclovir], the cell number with HCC1569 [1] was 99.8; in the test with TDF [2], 104. Moreover, the H1.0 immunofluorescence intensity was 102 (inactive) with TDF [3] and 109 (inactive) with HCC1569 [4].
The like results for `COc1ccc(CC(N)C(=O)NC2C(CO)OC(n3cnc4c(N(C)C)ncnc43)C2O)cc1` (configuration not stated) [Puromycin] were, in that order, 24.1 ± 7.4, 99.2 ± 15, 94 (inactive) and 90.9 (inactive).
The like results for `Cc1[nH]c2ccccc2c1C1=C(NCCc2ccc(F)cc2)C(=O)N(C)C1=O` were, in that order, 82.4, 59, 137 (active) and 113 (inactive).
With `CC(C)C1NC(=O)C(CCCCN)NC(=O)C(Cc2c[nH]c3ccccc23)NC(=O)C(Cc2ccc(O)cc2)NC(=O)C(C)N(C)C(=O)C(Cc2ccccc2)NC1=O` (configuration not stated) [Seglitide], the results for the cell number in the test on HCC1569 [1] and in the test on TDF [2] were 89.8 and 98.2, respectively. In addition, the results for the H1.0 immunofluorescence intensity with TDF [3] and with HCC1569 [4] were 102 (inactive) and 152 (active), respectively.
For `CC(=O)NC(CSCC=C(C)CCC=C(C)CCC=C(C)CCC=C(C)C)C(=O)O` (configuration not stated) the same measures were 102, 98.3, 105 (inactive) and 95.9 (inactive).
For `COc1cc2c(cc1OC)C(c1ccccc1)CN(C)CC2.O=C(O)C=CC(=O)O` (configuration not stated) the same measures were 101, 98.3, 94.3 (inactive) and 92.5 (inactive).
With `CCOc1nc2cccc(C(=O)O)c2n1Cc1ccc(-c2ccccc2-c2nc(=O)o[nH]2)cc1`, the cell number amounted to 79.7 in the test on HCC1569 [1] and 101 in the test with TDF [2]. Besides, the H1.0 immunofluorescence intensity was 103 (inactive) in the test on TDF [3] and 137 (inactive) with HCC1569 [4].
The like results for `O=C(NC(NC(=S)Nc1ccc(F)c([N+](=O)[O-])c1)C(Cl)(Cl)Cl)C(c1ccccc1)c1ccccc1` (configuration not stated) [ATM/ATR Kinase Inhibitor] were, in that order, 62.4, 64.5, 112 (inactive) and 179 (active).

For the origin of these results see the supplement of paper PMC7156485.
